Screening results: PubChem BioAssay, National Center for Advancing Translational Sciences (NCATS)
Shown are actives, neighbours in structure and some others; about 6.8% of the full set was active somewhere.
PINK1 expr mod: modulators of PINK1 expression; PINK1 immunofluorescence, high-content cytometry, 24 h; Potency, µM (series often up to 76.6 µM), for the others: top-dose activation (PINK1 increase), most hits filed as activators; 410,000 compounds, 0.2% hits; AID 624263; active = well fitted activation curve with a large enough effect; inconclusive = small, poorly fitted or top-dose-only effect; cell line not stated here; also: % of control where 0% means no effect; nearly all actives have a fitted effect of over 65% in size
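Readout is PINK1 immunofluorescence, quantified alongside mitochondrial, cell and nuclear markers by laser-scanning microplate cytometry. Cells from a stable line were exposed to compound titrations (5 concentrations) for 24 hours, with CCCP controls.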
SW480 rerep: DNA re-replication induction in SW480 cells | Potency, µM (doses to about 46.1 µM), without a hit: at the top dose re-replication activation, hits mostly activators | 340,000 compounds, 1.8% hits | SW480 DNA re-replication, Hoechst DNA content imaging, 48 h | AID 624297; also: % of control where 0% means no effect; nearly all actives have a fitted effect of over 55% in size
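DNA re-replication was detected as more nuclei of elevated Hoechst intensity after 48 hr exposure to compound (23 nL pinned per well of 250 cells).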
MCF10A rerep: inducers of DNA re-replication in MCF 10A breast cells. MCF 10A DNA re-replication, Hoechst nuclear intensity, 48 h. Potency, µM (highest dose often 46.1 µM), inactives show top-dose activity, positive = re-replication, most hits filed as activators. 350,000 compounds, 2.9% hits. AID 624296; also: % of control where 0% means no effect; nearly all actives have a fitted effect of over 50% in size
KB-V1 cytotox: kills drug-selected multidrug resistant KB-V1 cells; 400,000 compounds, 3.4% hits; AID 1347076; KB-V1 MDR cells viability, CellTiter-Glo, 72 h; Potency, µM (series often up to 46.1 µM), most hits filed as cytotoxic; also: % is scaled to controls: 0 for no effect and ±100 for the full control effect; nearly all actives have a fitted effect of over 60% in size
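Following 72 h at 37 degrees C with compound, KB-V1 cell viability was read by CellTiter-Glo luminescence, medium being phenol-red-free DMEM plus 10% FBS; concentration-response parameters came from normalized, curve-fitted qHTS data.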
KB-3-1 cytotox: KB-3-1 parental cell cytotoxicity | KB-3-1 viability, CellTiter-Glo ATP luminescence, 72 h | Potency, µM (series often up to 46.1 µM), actives largely listed as cytotoxic | 400,000 compounds, 1.4% hits | AID 1347075; also: % is scaled to controls: 0 for no effect and ±100 for the full control effect; nearly all actives have a fitted effect of over 60% in size
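Cytotoxicity in the drug-sensitive parental line KB-3-1 was scored as loss of CellTiter-Glo luminescence following 72 h incubation with compound. Values come from curve fitting of normalized concentration-response data.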
PTAP TSG101 blk: blocks PTAP/TSG101 interaction to inhibit HIV-1 budding; Fluorescence polarization, FITC-PTAP peptide / Tsg101 binding; Potency, µM (titrated, usually from 115 µM), for the others: top-dose activity change, negative = inhibition, hits mostly inhibitors; AID 493005; 340,000 tested, under 10 active; active = well fitted inhibition curve with a large enough effect in the main read-out, with a control signal flat, not every such curve was filed as active; inconclusive = small, poorly fitted or top-dose-only effect, or effect the other way, or a change in a side signal; inactive = no such curve, though single readings can be large or run the other way; also: % of control where 0% means no effect
Target sequence (Q99816 whole entry, looked up): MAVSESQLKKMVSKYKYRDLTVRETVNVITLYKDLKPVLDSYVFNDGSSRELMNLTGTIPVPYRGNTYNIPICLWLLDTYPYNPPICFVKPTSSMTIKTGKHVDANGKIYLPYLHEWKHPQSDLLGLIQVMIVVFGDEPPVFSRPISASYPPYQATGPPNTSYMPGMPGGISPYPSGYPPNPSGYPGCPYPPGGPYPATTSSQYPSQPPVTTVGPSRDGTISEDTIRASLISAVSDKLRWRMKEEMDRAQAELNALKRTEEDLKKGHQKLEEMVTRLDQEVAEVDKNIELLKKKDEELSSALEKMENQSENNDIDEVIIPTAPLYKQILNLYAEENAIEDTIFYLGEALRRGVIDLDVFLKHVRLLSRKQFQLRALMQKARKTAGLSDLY
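FP read-out: FITC-PTAP peptide, 50 nM final, binding Tsg101 binding domain, 10 uM final; 20 min, r.t.; 10 mM HEPES pH 7.5, 0.15 M NaCl, 0.01% Tween 20, 3 mM EDTA, 0.1 mM TCEP.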
* marks the source's active call; other numbers are inactive results; i = inactive; ? = inconclusive; · = no result given; [ ] = another dose, or the depositor's remark. Unless noted, calls follow the shape of the dose curve; as a rule, active = well fitted curve in the direction sought with a large enough effect; inconclusive = small, poorly fitted or top-dose-only effect, or another doubt; inactive = no such curve, though single readings can be large; an effect the other way counts as inactive or inconclusive. Potency is read from the fitted curve at half-maximal effect.

SMILES	PINK1 expr mod	SW480 rerep	MCF10A rerep	KB-V1 cytotox	KB-3-1 cytotox	PTAP TSG101 blk
CCOC(=O)c1cnc(SCC(=O)Nc2ccc(N3CCOCC3)c(Cl)c2)nc1N	2%[38.3 µM]	0%	-9%	i	i	-1%
COC(=O)c1c(N)n(-c2ccc(OC)c(OC)c2)c2nc3ccccc3nc12	-5%	·	·	i	i	·
Cc1ccc(C)c(NC(=S)N2CCCCC2CO)c1 (stereo not drawn)	-1%	-512%[1.84 µM]	-3%	?	i	-6%
O=C(CSc1cn(CC(=O)N2CCCC2)c2ccccc12)Nc1ccc(Cl)cc1	0%	·	·	i	i	·
CCOC(=O)C1=C(CSc2nc(-c3ccccc3)ccc2C#N)OC(N)=C(C#N)C1c1ccccc1 (stereo not drawn)	0%	15µM*	?	i	i	11%
O=C(CCS(=O)(=O)Cc1ccccc1)Nc1ncc([N+](=O)[O-])s1	4%	23µM*	?	i	i	1%
COCCn1c(=NC(=O)c2cc(-c3cccs3)nc3ccccc23)sc2cc(S(N)(=O)=O)ccc21	6%	21%	?	i	?	3%
CC1=C(CC(=O)c2ccccc2)C(=O)c2ccccc2C1=O	1%	?	?	10µM*	?	-3%
CCOc1cccc(CN2CCCC(CCC(=O)NCc3ccccc3F)C2)c1O (stereo not drawn)	-1%	16µM*	-25%	i	i	-1%
Cc1c(CCOC(=O)c2ccccc2)sc[n+]1CC(=O)c1ccc(Br)cc1	4%	5%	23%	7.3µM*	?	-5%
CN(C)c1ccc2ccc3cccc4ccc1c2c34	·	·	·	i	i	·
CCc1nnc(N/N=C/c2c(Cl)cccc2Cl)n1N	-2%[38.3 µM]	-2%	-9%	i	i	·
O=C(Nc1ccccc1C(=O)O)c1cccc(S(=O)(=O)N2CCCC2)c1	0%	·	·	i	i	·
CCCCN1C(C(=O)c2ccccc2)=C(OC(=O)CC)c2ccccc2S1(=O)=O	22%	·	·	i	15µM*	·
COC(=O)C1=C(C)NC(=O)NC1c1cn(-c2ccccc2)nc1-c1ccc(OC)c(Cl)c1 (stereo not drawn)	4%	·	·	i	i	·
CC(=O)[C@@H]1[C@@H](C(=O)c2ccc(C)cc2)[C@]2(C(=O)Nc3ccccc32)[C@H]2C=Cc3cc(F)ccc3N12	-1%	?	16µM*	?	?	-1%
Cc1ccc2[nH]c(=O)c(-c3nc4ccccn4c3NCc3ccco3)cc2c1	4%[38.3 µM]	-5%	0%	8.2µM*	i	2%
COc1ccc(N2CCN(C(=O)CCS(=O)(=O)c3ccc4c(c3)CCN4C(=O)C3CC3)CC2)cc1	0%	5.8µM*	?	i	i	-3%
Cc1ccc(NC(=O)CCn2c(=O)c3cccn3c3ccccc32)c(C)c1	2%	3%	3%	i	i	3%
O=C1CN(C(=O)Cn2ncc(Cl)c(Cl)c2=O)c2ccccc2N1	-2%	14%	1.8µM*	?	?	-1%
CNC(=O)CSc1nc2cc(S(=O)(=O)Nc3ccccc3OC)ccc2o1	2%	0%	?	i	i	-6%
CC(=O)Nc1ccc(S(=O)(=O)Nc2cccc(-c3nc4cc(C)ccc4o3)c2)cc1	3%	1%	?	?	18µM*	-1%
Cc1ccc2c(=O)cc(C(=O)Nc3c(C)n(C)n(-c4ccccc4)c3=O)oc2c1	2%	·	·	i	i	·
CCn1nc(NC(=O)Cc2ccc(OC)cc2)c2cc3cc(C)ccc3nc21	5%	7.3µM*	1.8µM*	i	?	-1%
CN(C)c1nc(NCc2ccccc2)nc(SCC(=O)Nc2ccc(Cl)c(Cl)c2)n1	5%[38.3 µM]	?	?	7.3µM*	i	-2%
SMILES	PINK1 expr mod	SW480 rerep	MCF10A rerep	KB-V1 cytotox	KB-3-1 cytotox	PTAP TSG101 blk
COc1cc(/C=C/c2nc(C#N)c(N3CCCCCC3)o2)cc(OC)c1OC	4%	·	·	·	·	·
O=[N+]([O-])c1ccc(N2CCC(=NOCc3ccc(Cl)cc3)CC2)cc1	35%[38.3 µM]	-7%	12%	15µM*	i	-4%
Cc1ccc(CNC(=O)c2cc3c(=O)n4ccccc4nc3n(CC3CCCO3)c2=N)cc1 (stereo not drawn)	-1%	?	2.1µM*	?	i	0%
CCOC(=O)c1cc2c(=O)n3ccccc3nc2n(Cc2ccco2)c1=NC(=O)c1cccc(F)c1	8%	·	·	?	i	·
CCCC(=O)Nc1nnc(SCC)s1	0%	-8%	?	i	i	4%
O=C(Nc1ccc2c(c1)OCCO2)C1CCN(S(=O)(=O)c2ccccc2)CC1	1%	17%	?	i	i	-1%
O=C1CN(C(=O)/C=C/c2cc(Br)ccc2F)CCN1	-1%	-8%	0%	i	i	1%
Oc1ccc(C=NNC(=S)Nc2ccccc2)nc1	2%	·	·	i	16µM*	·
COc1ccc(S(=O)(=O)Nc2cccc(Cl)c2)cc1OC	·	-7%	0%	i	i	-5%
COC(=O)/C(=C1/Oc2cc(C)oc(=O)c2S1)C(F)(F)F	-1%	12µM*	5.8µM*	i	i	-1%
CCCNC(=O)C1CCN(S(=O)(=O)c2ccc3c(c2)OCCO3)CC1	1%	4%	1%	i	i	-3%
COc1ccc2c(c1)NC(c1ccc(N(C)C)cc1)c1cccn1-2 (stereo not drawn)	1%	18µM*	?	?	i	-1%
COc1ccc(OC)c(C(=O)Cn2nnc(-c3ccc(N4CCOCC4)cc3)n2)c1	8%	10%	?	i	21µM*	-6%
CC(C)Cn1c(-c2csc(C(C)C)c2)n[nH]c1=S	-1%	?	?	i	i	3%
Cc1ccccc1NC(=O)N1c2ccccc2CC1C (stereo not drawn)	2%	-11%	5%	i	i	-3%
CCS(=O)(=O)N1CCc2cc(C(=O)Nc3ccc(OC)c(Cl)c3)ccc21	4%	·	·	i	?	·
CC(C)c1ccc(NC(=O)CN2C(=O)COc3ccc(S(=O)(=O)N4CCCCC4)cc32)cc1	-1%	·	·	·	·	·
CSc1ccccc1NC(=O)CN1CCCCC1C (stereo not drawn)	5%	-2%	?	i	i	-1%
Cc1ccc(/C=N/NC(=O)c2csc3c2CCCC3)cc1	5%	?	1.3µM*	?	2.1µM*	-2%
O=C(O)c1cc(-c2ccc(Br)s2)nc2ccccc12	0%	?	6%	i	i	-4%
O=C1CN(C(=O)CSc2nnnn2-c2ccc(Cl)cc2)c2ccccc2N1	4%	-2%	7%	16µM*	i	1%
